# Laboratory results from PubChem BioAssay (NCI).
# The panel holds about 79,000 compounds, 15% with a hit somewhere; the sample as a whole holds those more often. Calls of active or inactive are those of the source. Rule as the data show it: active = growth inhibition above about 70%; inactive = the rest.
# Experiment: NCI Yeast Anticancer Drug Screen. Data for the mlh1 strain (AID 171);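 also: 0% = growth of vehicle-treated control cultures of the same strain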
# Conditions: S. cerevisiae mlh1 strain growth inhibition; at 100.0 µM; stronger effect = higher value
# Method in brief: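 Growth of the mutant yeast strain after compound exposure, expressed as inhibition relative to vehicle-only controls.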
row,Compound,growth inhibition
1,CN(C)CCNC(=O)c1cccc2nc3c(ccc4ccccc43)nc12,98% (active)
2,O=S(=O)(CCC[C@H]1[C@@H](CCOCc2ccccc2)C2CCCN1O2)c1ccccc1 (stereo partly specified),26% (inactive)
3,Nc1c([N+](=O)[O-])cc2c3c(cccc13)CC2,53% (inactive)
4,CC1=Cc2ccc(C)cc2C(=O)C1=O,99% (active)
5,C=Cc1c(C)c(O)cc2c1-c1ccc(O)c(C)c1CC2,99% (active)
6,NCC(O)CSCc1ccc(Cl)cc1 (stereo unspecified),22% (inactive)
7,C[n+]1c(-c2ccc(NC(=O)c3ccc(C(=O)Nc4ccc(-c5cn6ccccc6[n+]5C)cc4)cc3)cc2)cn2ccccc21,94% (active)
8,CNC(=O)OCc1c(COC(=O)NC)c(C)n(-c2ccc(Cl)c(Cl)c2)c1C,97% (active)
9,[O-]c1c2cc(-[n+]3c(-c4ccccc4)cc(-c4ccccc4)cc3-c3ccccc3)cc1COCCOCCOCCOCCOC2,87% (active)
10,C[Si](C)(C)Cc1ccccc1C(=O)O,99% (active)

# Experiment: NCI Yeast Anticancer Drug Screen. Data for the sgs1 strain (AID 173);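 also: 0% = growth of vehicle-only control cultures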
# Conditions: S. cerevisiae sgs1 mutant, at 1.2 µM, stronger effect = higher value
# Method in brief: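 Growth of a yeast strain bearing a defined genetic alteration is measured after compound treatment. Inhibition is expressed relative to vehicle-only controls.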
row,Compound,growth inhibition
1,COc1ccc(/C=C2\CCc3ccccc3C2=O)cc1OC,-6% (inactive)
2,O=Cc1ccccc1B(O)O,18% (inactive)
3,CC(=O)CC[N+](C)(C)C,-8% (inactive)
4,O=C(O)[C@H]1[C@@H](C2CCCCC2)O[C@@H](C2CCCCC2)O[C@H]1C(F)(F)F,-2% (inactive)
5,CN(NC(=O)/C(=C/C=C/c1ccccc1)NC(=O)c1ccccc1)C1=C(Cl)C(=O)[N+](c2ccccc2)=CC1,1% (inactive)
6,CCCCOc1ccc(Nc2c3ccccc3nc3ccccc23)cc1,-3% (inactive)
7,N#C/C(=C1C=C/C(=N\O)C(Cl)=C\1)c1ccccc1,-3% (inactive)
8,COc1ccc(C(=O)OCCc2ccccc2)cc1,-15% (inactive)
9,Cc1c2ccncc2c(C)c2c1oc1ccccc12,-5% (inactive)
10,CCCC#CCOC(=O)c1cc([N+](=O)[O-])cc([N+](=O)[O-])c1,4% (inactive)
11,Nc1nc(Nc2ccccc2)nc(Nc2ccccc2)n1,-10% (inactive)
12,COc1ccc(/C=C2\S/C(=N/Nc3nc(-c4ccccc4)cs3)NC2=O)cc1OC,32% (inactive)
13,CC(O)CN1C(=O)c2cccc3cc([N+](=O)[O-])cc(c23)C1=O (stereo unspecified),-6% (inactive)
14,Cn1c(COc2ccc(/C=N/NC(=O)CCC(=O)N/N=C/c3ccc(OCc4c[n+]5ccccc5n4C)cc3)cc2)c[n+]2ccccc12,4% (inactive)
15,COC1=C(N=[N+]=[N-])C(=O)c2ncccc2C1=O,8% (inactive)
16,CCN(CC)c1ccc(N=Nc2cc(S(=O)(=O)O)ccc2O)c(O)c1,-13% (inactive)
17,O=C1C(C(O)(C(F)(F)F)C(F)(F)F)CCC1C(O)(C(F)(F)F)C(F)(F)F (stereo unspecified),3% (inactive)
18,CN(C)CCNC(=O)c1cccc2nc3c(ccc4ccccc43)nc12,-4% (inactive)
19,O=S(=O)(CCC[C@H]1[C@@H](CCOCc2ccccc2)C2CCCN1O2)c1ccccc1 (stereo partly specified),2% (inactive)
20,CCC(C)/C(C)=N/NC(N)=O (stereo unspecified),0% (inactive)
21,Nc1c([N+](=O)[O-])cc2c3c(cccc13)CC2,8% (inactive)
22,CC1=Cc2ccc(C)cc2C(=O)C1=O,-1% (inactive)
23,C=Cc1c(C)c(O)cc2c1-c1ccc(O)c(C)c1CC2,-7% (inactive)
24,NCC(O)CSCc1ccc(Cl)cc1 (stereo unspecified),-9% (inactive)
25,C[n+]1c(-c2ccc(NC(=O)c3ccc(C(=O)Nc4ccc(-c5cn6ccccc6[n+]5C)cc4)cc3)cc2)cn2ccccc21,-2% (inactive)
26,CNC(=O)OCc1c(COC(=O)NC)c(C)n(-c2ccc(Cl)c(Cl)c2)c1C,3% (inactive)
27,[O-]c1c2cc(-[n+]3c(-c4ccccc4)cc(-c4ccccc4)cc3-c3ccccc3)cc1COCCOCCOCCOCCOC2,-4% (inactive)
28,C[Si](C)(C)Cc1ccccc1C(=O)O,-1% (inactive)

# Same assay, conditions: S. cerevisiae sgs1 mutant, at 3.7 µM, stronger effect = higher value
row,Compound,growth inhibition
1,COc1ccc(/C=C2\CCc3ccccc3C2=O)cc1OC,-26% (inactive)
2,O=Cc1ccccc1B(O)O,66% (inactive)
3,CC(=O)CC[N+](C)(C)C,-12% (inactive)
4,O=C(O)[C@H]1[C@@H](C2CCCCC2)O[C@@H](C2CCCCC2)O[C@H]1C(F)(F)F,0% (inactive)
5,CN(NC(=O)/C(=C/C=C/c1ccccc1)NC(=O)c1ccccc1)C1=C(Cl)C(=O)[N+](c2ccccc2)=CC1,5% (inactive)
6,CCCCOc1ccc(Nc2c3ccccc3nc3ccccc23)cc1,-11% (inactive)
7,N#C/C(=C1C=C/C(=N\O)C(Cl)=C\1)c1ccccc1,7% (inactive)
8,COc1ccc(C(=O)OCCc2ccccc2)cc1,7% (inactive)
9,Cc1c2ccncc2c(C)c2c1oc1ccccc12,-6% (inactive)
10,CCCC#CCOC(=O)c1cc([N+](=O)[O-])cc([N+](=O)[O-])c1,97% (active)
11,Nc1nc(Nc2ccccc2)nc(Nc2ccccc2)n1,-3% (inactive)
12,COc1ccc(/C=C2\S/C(=N/Nc3nc(-c4ccccc4)cs3)NC2=O)cc1OC,73% (active)
13,CC(O)CN1C(=O)c2cccc3cc([N+](=O)[O-])cc(c23)C1=O (stereo unspecified),-15% (inactive)
14,Cn1c(COc2ccc(/C=N/NC(=O)CCC(=O)N/N=C/c3ccc(OCc4c[n+]5ccccc5n4C)cc3)cc2)c[n+]2ccccc12,4% (inactive)
15,COC1=C(N=[N+]=[N-])C(=O)c2ncccc2C1=O,30% (inactive)
16,CCN(CC)c1ccc(N=Nc2cc(S(=O)(=O)O)ccc2O)c(O)c1,-10% (inactive)
17,O=C1C(C(O)(C(F)(F)F)C(F)(F)F)CCC1C(O)(C(F)(F)F)C(F)(F)F (stereo unspecified),8% (inactive)
18,CN(C)CCNC(=O)c1cccc2nc3c(ccc4ccccc43)nc12,-4% (inactive)
19,O=S(=O)(CCC[C@H]1[C@@H](CCOCc2ccccc2)C2CCCN1O2)c1ccccc1 (stereo partly specified),3% (inactive)
20,CCC(C)/C(C)=N/NC(N)=O (stereo unspecified),4% (inactive)
21,Nc1c([N+](=O)[O-])cc2c3c(cccc13)CC2,20% (inactive)
22,CC1=Cc2ccc(C)cc2C(=O)C1=O,8% (inactive)
23,C=Cc1c(C)c(O)cc2c1-c1ccc(O)c(C)c1CC2,16% (inactive)
24,NCC(O)CSCc1ccc(Cl)cc1 (stereo unspecified),12% (inactive)
25,C[n+]1c(-c2ccc(NC(=O)c3ccc(C(=O)Nc4ccc(-c5cn6ccccc6[n+]5C)cc4)cc3)cc2)cn2ccccc21,1% (inactive)
26,CNC(=O)OCc1c(COC(=O)NC)c(C)n(-c2ccc(Cl)c(Cl)c2)c1C,-4% (inactive)
27,[O-]c1c2cc(-[n+]3c(-c4ccccc4)cc(-c4ccccc4)cc3-c3ccccc3)cc1COCCOCCOCCOCCOC2,-2% (inactive)
28,C[Si](C)(C)Cc1ccccc1C(=O)O,1% (inactive)
